These results are taken from PubChem BioAssay (NCI).

Molecules are shown by their SMILES. Compounds without any hit were thinned out: in the full panel of roughly 83,000, 20% have a hit.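 Values shown are percent growth following 48 h exposure of cells in 96-well plates to a single concentration of compound; below 10 was considered active.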 Unmarked numbers belong to inactive results. The source made the active and inactive calls.

Test systems include NCI-H23 lung; NCI-H226 lung; NCI-H322M lung; HOP-62 NSCLC; NCI-H460 lung; HOP-92 NSCLC; NCI-H522 lung; A549/ATCC NSCLC; 786-0 renal; COLO 205 colon; DU-145 prostate; K-562 leukemia; MALME-3M melanoma; MDA-MB-231 breast; RXF 393 renal; SF-268 CNS; SF-295 CNS; SF-539 CNS; UACC-257 melanoma; M14 melanoma.
Assay in all cases: NCI-60 one-dose screen, 48 h (100 = growth as untreated, 0 = no growth, -100 = all killed)
What all share (conditions): 10 µM unless noted

On to `c1ccc(-c2nc(N3CCNCC3)c3oc(-c4ccccc4)nc3n2)cc1`, for which the growth with NCI-H23 lung is -66.8% (active); in the experiment with NCI-H226 lung it was -41.6% (active); in the experiment on NCI-H322M lung, -95.1% (active); with HOP-62 NSCLC it was -67.9% (active); in the experiment with NCI-H460 lung it was -81.1% (active); in the experiment on HOP-92 NSCLC, -53.1% (active). The growth in the experiment on NCI-H522 lung is -28.3% (active); in the experiment on A549/ATCC NSCLC, -44.8% (active); in the experiment with 786-0 renal, -74.1% (active); in the experiment with COLO 205 colon it was -39.7% (active); in the experiment with DU-145 prostate it was -55.4% (active); with K-562 leukemia, 2.28% (active). In addition, the growth is -93.9% (active) in the experiment on MALME-3M melanoma; -87.1% (active) in the experiment on MDA-MB-231 breast; -81.4% (active) in the experiment with RXF 393 renal; -48.8% (active) in the experiment on SF-268 CNS; -73.6% (active) in the experiment with SF-295 CNS; -95.9% (active) in the experiment with SF-539 CNS. Besides, the growth with UACC-257 melanoma is 101%; with M14 melanoma, -60.3% (active).

For `[2H]C([2H])([2H])Oc1ccc(/C=C/C(=O)/C=C(/C=C/c2ccc(OC([2H])([2H])[2H])c(OC([2H])([2H])[2H])c2OC([2H])([2H])[2H])OB(F)F)c(OC([2H])([2H])[2H])c1OC([2H])([2H])[2H]`, the growth is 59.5% with NCI-H23 lung; 88.5% with NCI-H226 lung; 97.7% with NCI-H322M lung; 85.7% in the experiment on HOP-62 NSCLC; 91.7% with NCI-H460 lung; 74.1% with HOP-92 NSCLC. Moreover, the growth in the experiment on NCI-H522 lung was 45.9%; in the experiment on A549/ATCC NSCLC, 84.2%; with 786-0 renal it was 70.9%; in the experiment on COLO 205 colon, 43.6%; in the experiment with DU-145 prostate it was 68.8%; with K-562 leukemia, 29.3%. In addition, the growth in the experiment with MALME-3M melanoma was 57%; with MDA-MB-231 breast it was 75.1%; in the experiment with RXF 393 renal, 83.8%; in the experiment on SF-268 CNS, 88.8%; in the experiment with SF-295 CNS, 97.2%; in the experiment with SF-539 CNS, 77.7%. For the same molecule, the growth in the experiment on UACC-257 melanoma was 53.5%; in the experiment on M14 melanoma it was 61.2%.

Turning to `O=C1C2C(c3cccs3)C=C(c3ccc(Cl)cc3)N2C(=S)N1c1ccccc1` (stereo not given), the growth was 94.2% with NCI-H23 lung; 86.8% with NCI-H226 lung; 102% in the experiment with NCI-H322M lung; 101% in the experiment with HOP-62 NSCLC; 108% with NCI-H460 lung; 97.2% with HOP-92 NSCLC. Also, the growth in the experiment on NCI-H522 lung was 98.6%; in the experiment on A549/ATCC NSCLC, 101%; with 786-0 renal, 102%; with COLO 205 colon, 119%; in the experiment on DU-145 prostate, 110%; in the experiment with K-562 leukemia, 101%. The growth is 115% with MALME-3M melanoma; 86.3% with MDA-MB-231 breast; 102% in the experiment with RXF 393 renal; 96.7% in the experiment with SF-268 CNS; 104% with SF-295 CNS; 93% with SF-539 CNS. Further, the growth is 105% in the experiment on UACC-257 melanoma and 101% in the experiment with M14 melanoma.

Turning to `O=c1c(Cc2ccc(F)cc2)cc(-c2ccccc2)nn1C/C(=N/O)c1ccccc1`, the growth in the experiment with NCI-H23 lung was 49%; in the experiment with NCI-H226 lung, 57.1%; in the experiment on NCI-H322M lung, 70%; with HOP-62 NSCLC, 62.7%; with NCI-H460 lung, 37.4%; with HOP-92 NSCLC it was 42.6%. Moreover, the growth was 42.6% in the experiment on NCI-H522 lung; 24.2% with A549/ATCC NSCLC; 69.2% with 786-0 renal; 47.9% with COLO 205 colon; 79.6% with DU-145 prostate; 29.2% in the experiment on K-562 leukemia. For the same molecule, the growth in the experiment with MALME-3M melanoma was 35.8%; with MDA-MB-231 breast, 43.1%; in the experiment with RXF 393 renal, 28.5%; in the experiment with SF-268 CNS it was 52.6%; in the experiment on SF-295 CNS, 31.9%; with SF-539 CNS, 81.9%. Moreover, the growth in the experiment with UACC-257 melanoma was 53.8%; with M14 melanoma it was 37.5%.

As to `Cc1cc2nc(C(Cl)Cl)nc(-c3ccccc3)n2n1`, the growth was 33.6% in the experiment on NCI-H23 lung; 90.7% in the experiment with NCI-H226 lung; 10.9% with NCI-H322M lung; 31.9% in the experiment with HOP-62 NSCLC; -50% (active) in the experiment with NCI-H460 lung; 72.9% in the experiment on HOP-92 NSCLC. Also, the growth with NCI-H522 lung is 72.4%; in the experiment on A549/ATCC NSCLC it was 4.73% (active); in the experiment on 786-0 renal, 92.4%; in the experiment with COLO 205 colon it was 1.99% (active); with DU-145 prostate it was -6.97% (active); with K-562 leukemia, 66.4%. Also, the growth with MALME-3M melanoma was 113%; in the experiment on MDA-MB-231 breast, 62.7%; in the experiment on RXF 393 renal it was 9.08% (active); in the experiment on SF-268 CNS, 77.8%; with SF-295 CNS, 55.7%; in the experiment with SF-539 CNS it was 76.7%. The growth in the experiment with UACC-257 melanoma was 93%; in the experiment on M14 melanoma, 73.3%.

Turning to `O=C1c2c(c3c4cc(F)ccc4oc3c3[nH]c4ccccc4c23)C(=O)N1O`, the growth is 23.4% in the experiment with NCI-H23 lung; 59.3% in the experiment on NCI-H226 lung; 57.7% in the experiment on NCI-H322M lung; 24.2% in the experiment on HOP-62 NSCLC; 5.01% (active) in the experiment with NCI-H460 lung; 48.8% in the experiment on HOP-92 NSCLC. The growth is 30.5% in the experiment on NCI-H522 lung; 54.2% in the experiment with A549/ATCC NSCLC; 47.6% with 786-0 renal; 57.7% in the experiment with COLO 205 colon; 31.8% in the experiment on DU-145 prostate; 26.1% in the experiment on K-562 leukemia. In addition, the growth with MALME-3M melanoma is 28%; in the experiment on MDA-MB-231 breast it was 57.6%; in the experiment on RXF 393 renal, 39.9%; in the experiment on SF-268 CNS, 38.7%; with SF-295 CNS it was 55.7%; in the experiment on SF-539 CNS it was 2.46% (active). Moreover, the growth was 75.9% in the experiment on UACC-257 melanoma and 28.6% with M14 melanoma.

On to `CCCCC#Cc1c(I)n(C2OC(CO[Si](C)(C)C(C)(C)C)C3OC(C)(C)OC32)c(=O)[nH]c1=O` (stereo not given), for which the growth with NCI-H23 lung is 78%; with NCI-H226 lung, 88.2%; in the experiment on NCI-H322M lung, 84.3%; with HOP-62 NSCLC, 102%; with NCI-H460 lung it was 107%; in the experiment on HOP-92 NSCLC, -30.5% (active). The growth with NCI-H522 lung is 79.9%; in the experiment with A549/ATCC NSCLC, 94%; in the experiment on 786-0 renal it was 82.4%; in the experiment on COLO 205 colon, -59.1% (active); in the experiment with DU-145 prostate it was 74.1%; with K-562 leukemia, 36.3%. Further, the growth with MALME-3M melanoma was 60.6%; in the experiment on MDA-MB-231 breast, 79%; in the experiment with RXF 393 renal, -56.4% (active); in the experiment on SF-268 CNS it was 98.4%; in the experiment on SF-295 CNS, 113%; with SF-539 CNS, 88.1%. The growth with UACC-257 melanoma is 55.1%; with M14 melanoma it was 76%.

With `COc1cc(CNC(=O)CCCC/C=C/C(C)C)ccc1OCc1cn(-c2cccc([N+](=O)[O-])c2)nn1`, the growth in the experiment with NCI-H23 lung was 88%; with NCI-H226 lung, 90.9%; in the experiment on NCI-H322M lung, 94.1%; in the experiment with HOP-62 NSCLC, 97.4%; in the experiment with NCI-H460 lung it was 91.8%; with HOP-92 NSCLC it was 70.4%. Further, the growth in the experiment on NCI-H522 lung was 82.6%; with A549/ATCC NSCLC, 92%; in the experiment on 786-0 renal, 73.4%; with COLO 205 colon, 107%; in the experiment with DU-145 prostate it was 109%; in the experiment on K-562 leukemia, 81.5%. The growth in the experiment with MALME-3M melanoma was 103%; with MDA-MB-231 breast, 88.4%; with RXF 393 renal, 92.7%; in the experiment with SF-268 CNS, 92.3%; in the experiment with SF-295 CNS, 104%; in the experiment on SF-539 CNS it was 94.4%. The growth is 94.4% in the experiment on UACC-257 melanoma and 93.5% in the experiment with M14 melanoma.
